CYP2C19 inhib: inhibitors of human CYP2C19 | CYP2C19 Supersomes, luciferin-H EGE luminescence, 30 min | inhibition, % at 5 µM | 96,000 tested, 21% active;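 active = CYP2C19 inhibition above a set limit at 5 µM in the primary screen, cut at about 50% in these data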;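 also: plate controls were negative control wells for no effect and 2.5 mM tranylcypromine positive control for full effect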
CYP2C9 inhib: inhibitors of human CYP2C9; 96,000 tested, 20% active; CYP2C9 Supersomes, luciferin-H conversion, luminescence; inhibition, % at 5 µM; P11712; AID 777;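 active = blocking of liver enzyme CYP2C9 beyond about 50% at 5 µM, limit read from the data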
CYP2C9 act: activators of human CYP2C9 | activation factor at 5 µM | P11712 | AID 1024 | recombinant CYP2C9, luciferin-H conversion, luminescence; stronger effect = higher value; factor 1 = untreated enzyme, 0 = blocked | 96,000 tested, 1.4% active;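 active = activation factor of 2 or more for CYP2C9 at a 5 µM dose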;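 also: 0 = sulfaphenazole-blocked wells and 1 = vehicle-only wells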
CYP2C19 act: activators of human cytochrome P450 2C19; recombinant CYP2C19, luciferin-H EGE luminescence; stronger effect = higher value; 0 = fully inhibited enzyme, 1 = untreated enzyme; activation factor at 5 µM; 96,000 tested, under 10 active;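 active = activation factor of at least 2 at 5 µM in the primary screen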;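 also: 0 = wells with 2.5 mM tranylcypromine and 1 = vehicle-only wells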
* hit, by the source's call. Compounds with a hit are over-represented: about 31% of the library has one in this group of screens.

SMILES	CYP2C19 inhib	CYP2C9 inhib	CYP2C9 act	CYP2C19 act
O=C(Cn1cnc2ccccc2c1=O)NCC(=O)N1CCC2(CC1)OCCO2	-20	-18	1.2	1.2
CCCC(C)C1C(C#N)=C(N)Oc2c1c(=O)oc1ccccc21 (centres undefined)	22	70*	0.3	0.8
O=C(Cn1ncc2c3ccccc3n(Cc3ccccc3)c2c1=O)N1CCC2(CC1)OCCO2	22	53*	0.5	0.8
O=C(Cc1ccccc1)N1CCN(Cc2c[nH]c3ccccc23)CC1	62*	46	0.5	0.4
O=c1[nH]c(=O)n(C2CCCCCC2)c(O)c1C=NCCCN1CCOCC1	10	34	0.7	0.9
CC(C)Oc1ccc(C2C(C#N)=C(N)Oc3c2c(=O)oc2ccccc32)cc1 (centres undefined)	-4	90*	0.1	1
O=C(COc1ccccc1)N1CCN(Cc2c[nH]c3ccccc23)CC1	3	12	0.9	1
C(#CCN1CCOCC1)COCC#Cc1ccccc1	60*	-3	1	0.4
COCCOC(=O)C1=C(N)Oc2c(c(=O)oc3ccccc23)C1c1ccncc1 (centres undefined)	96*	97*	0	0
FC(F)(F)c1ccc2c(c1)NP(=S)(N1CCOCC1)c1nccn1-2 (centres undefined)	61*	48	0.5	0.4
COCCOC(=O)C1=C(C)OC(N)=C(C(=O)OC)C12C(=O)Nc1ccccc12 (centres undefined)	5	2	1	0.9
CCn1c(=O)n(CC(=O)N2CCC3(CC2)OCCO3)c(=O)c2ccccc21	48	3	1	0.5
Nc1ccccc1C(=O)OCCOc1ccccc1	92*	74*	0.3	0.1
CCCCn1c(O)c(C=NC2CC3CCC2(C)C3(C)C)c(=O)[nH]c1=O (centres undefined)	11	38	0.6	0.9
Cc1ccc(CN2CCN(CC(=O)N3CCC4(CC3)OCCO4)C2=O)cc1	26	21	0.8	0.7
O=C(CSC1c2ccccc2-c2ccccc21)N/N=C/c1ccccc1O	59*	53*	0.5	0.4
Cc1c2cnn(CC(=O)N3CCC4(CC3)OCCO4)c(=O)c2c(C)n1Cc1ccc(F)cc1	53*	21	0.8	0.5
CCN(CC)C(=O)c1ccc(NC(=O)CSc2nnnn2-c2cc(OC)ccc2OC)cc1	42	28	0.7	0.6
O=C(Cn1ncc2c3ccccc3n(Cc3ccccc3F)c2c1=O)N1CCC2(CC1)OCCO2	43	69*	0.3	0.6
COc1ccc2c(c1OC)C(=O)OC2c1c(O)n(C2CCCCC2)c(=O)[nH]c1=O (centres undefined)	6	69*	0.3	0.9
CCN(CC)C(=O)c1ccc(NC(=O)Cn2nc(C)c3ccccc3c2=O)cc1	66*	19	0.8	0.3
Cc1ccc(-n2nc(C)c(C3C(C#N)=C(N)Oc4c3c(=O)oc3ccccc43)c2Cl)cc1 (centres undefined)	41	98*	0	0.6
O=C(Cn1ncc2ccccc21)N1CCC2(CC1)OCCO2	55*	-4	1	0.5
O=c1[nH]c(O)c(/C=C2\C=NN=C2c2ccccc2)c(=O)[nH]1	9	-3	1	0.9
Cn1c(O)c(C=NC2CC3CCC2(C)C3(C)C)c(=O)[nH]c1=O (centres undefined)	16	39	0.6	0.8
COc1ccc(C2C(C#N)=C(N)Oc3c2c(=O)oc2ccccc32)cc1Cn1cc([N+](=O)[O-])cn1 (centres undefined)	33	97*	0	0.7
OC12CCCCC1C(c1ccccc1)NCC2 (centres undefined)	-1	0	1	1
Cc1nc2ccccc2c(=O)n1-c1ccc(F)cc1	42	-17	1.2	0.6
Cc1cc(CN(C)C)c(OC(=O)N(C)C)cc1C	1	-12	1.1	1

From PubChem
